The values below come from PubChem BioAssay (Tox21).

Assay [1] is described as follows: cAMP Responsive Elements (CRE) small molecule antagonists, cell-based qHTS assay: qHTS cell viability counter screen (AID 2060913). Also: nearly all actives have a fitted effect of over 40% in size. In short, it runs like this: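 CRE-bla HEK293T cells (2,000/well, 18 h) given compound plus NKH477 0.25 uM final for 3 h at 37C; viability counter-screen by CellTiter-Glo luminescence in same wells after 30 min.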
A short description of assay [2]: cAMP Responsive Elements (CRE) small molecule agonists, cell-based qHTS assay: qHTS cell viability counter screen (AID 2060914). Also: nearly all actives have a fitted effect of over 50% in size. In short, it runs like this:
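Luminescence read-out (CellTiter-Glo, 30 min RT) of ATP-based viability in CRE-bla HEK 293T cells, run in the same wells as the β-lactamase reporter assay after 3 h compound treatment at 37 °C.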

Records with an inconclusive call do not appear. Values without a mark were called inactive. Activity calls are given as the source filed them. Calls follow the shape of the dose curve; as a rule, active = well fitted cell-killing curve with a large enough effect in the repeat runs; inconclusive = weak or mixed curves, or effect the other way; inactive = flat fitted curve, though single readings scatter.
% is scaled to controls: 0 for no effect and ±100 for the full control effect.

On to `CCc1ccc(O)cc1`, for which the Potency result in assay [1] and in assay [2] was “inactive” in each case.
With `CCCCC(CC)COC(=O)CCCCC(=O)OCc1ccccc1` (stereo not drawn), the Potency entry in assay [1] and in assay [2] was “inactive” in each case.
Turning to `O=C(CCN1CCN(CCO)CC1)N1c2ccccc2Sc2ccc(C(F)(F)F)cc21`, the Potency entry in assay [1] and in assay [2] was “inactive” throughout.
As to `CC(C)[C@@H]1CC[C@@H](C)CC1=O`, the Potency entry in assay [1] and in assay [2] was “inactive” throughout.
Take `CC(C)C(=O)Nc1cccc(C(F)(F)F)c1`: the Potency entry in assay [1] and in assay [2] was “inactive” each time.
For the molecule `c1cnc2cc3c(cc2n1)C1CNCC3C1`, the Potency entry in assay [1] and in assay [2] was “inactive” throughout.
As for `FC(F)(F)C(Cl)(Cl)Cl`, the Potency result in assay [1] and in assay [2] was “inactive” each time.
`NCCCCCCN`: the Potency entry in assay [1] and in assay [2] was “inactive” each time.
With `CC1(C)CC(N=C=O)CC(C)(CN=C=O)C1` (stereo not drawn), the Potency entry in assay [1] and in assay [2] was “inactive” each time.
Take `Oc1ccc(C(c2ccc(O)cc2)C(Cl)(Cl)Cl)cc1`: the Potency result in assay [1] and in assay [2] was “inactive” each time.
Consider `CC(C)CC(=O)CC(C)CC(C)C` (stereo not drawn), for which the Potency entry in assay [1] and in assay [2] was “inactive” each time.
`NC(N)=NCCN1CCCCCCC1`: the viability change, negative = cytotoxic in assay [1] was 0.247% [at 0.349 µM]. In assay [2], the activity change, negative = cytotoxicity is -6.13% [at 0.349 µM].
With `CC(=O)NS(=O)(=O)c1ccc(N)cc1`, the Potency entry in assay [1] and in assay [2] was “inactive” in each case.
For `O=C(O)c1[nH]n(-c2ccc(S(=O)(=O)O)cc2)c(=O)c1N=Nc1ccc(S(=O)(=O)O)cc1`, the Potency entry in assay [1] and in assay [2] was “inactive” each time.
`c1ccc(C[n+]2cccc3ccccc32)cc1`: the Potency entry in assay [1] and in assay [2] was “inactive” each time.
As to `Clc1nc2ccccc2nc1Cl`, the Potency result in assay [1] and in assay [2] was “inactive” throughout.
In the case of `CCCCCCOC(=O)CCCCC(=O)OCCCCCC`, the Potency entry in assay [1] and in assay [2] was “inactive” throughout.
Take `O=C(CS(=O)Cc1ccco1)NC/C=C\COc1cc(CN2CCCCC2)ccn1` (stereo not drawn): the Potency entry in assay [1] and in assay [2] was “inactive” each time.
In the case of `O=C(c1ccc(O)cc1)c1ccc(Cl)cc1`, the Potency entry in assay [1] and in assay [2] was “inactive” in each case.
For `CC(C)CCO`, the Potency entry in assay [1] and in assay [2] was “inactive” throughout.
Consider `C=CC(=O)NCOCC(C)C`, for which the Potency entry in assay [1] and in assay [2] was “inactive” each time.
Take `C/C=C/C(=O)CCCC`: the Potency result in assay [1] and in assay [2] was “inactive” throughout.
For `CCCCNCCCC`, the Potency entry in assay [1] and in assay [2] was “inactive” each time.
Regarding `c1ccc2c(c1)CCC2`, the Potency entry in assay [1] and in assay [2] was “inactive” throughout.
Take `CC(C)COC(=O)C(C)C`: the Potency result in assay [1] and in assay [2] was “inactive” throughout.
Turning to `CCCCCCCCCCC=O`, the Potency result in assay [1] and in assay [2] was “inactive” in each case.
Take `O=C(O)c1cccc(Cl)c1Cl`: the Potency entry in assay [1] and in assay [2] was “inactive” each time.
For the molecule `C/C=C/c1ccc(OC)cc1`, the Potency result in assay [1] and in assay [2] was “inactive” each time.
As to `O=c1cc(CO)occ1O`, the Potency result in assay [1] and in assay [2] was “inactive” in each case.
Consider `CC[C@H](C)C(=O)O[C@H]1C[C@@H](C)C=C2C=C[C@H](C)[C@H](CC[C@@H]3C[C@@H](O)CC(=O)O3)[C@H]21`, for which the Potency entry in assay [1] and in assay [2] was “inactive” each time.
Take `CC(=O)CCC(C)C`: the Potency result in assay [1] and in assay [2] was “inactive” in each case.
As to `CC(=O)c1ccc(O)c(C(N)=O)c1`, the Potency result in assay [1] and in assay [2] was “inactive” each time.
On to `CCO[Si](C)(OCC)OCC`, for which the Potency entry in assay [1] and in assay [2] was “inactive” in each case.
Consider `C#Cc1ccc(-c2ccccc2F)cc1`, for which the Potency result in assay [1] and in assay [2] was “inactive” each time.
Turning to `CCCCCCCCCCc1ccccc1`, the Potency result in assay [1] and in assay [2] was “inactive” each time.
Consider `CCCCCCCCCCCCCOC(=O)CCSCCC(=O)OCCCCCCCCCCCCC`, for which, in assay [1], the viability change, negative = cytotoxic is 3.07% [at 18.9 µM]. For the same molecule, in assay [2], the activity change, negative = cytotoxicity is -4.92% [at 18.9 µM].
Regarding `Cc1cc(C)cc(N)c1`, the Potency entry in assay [1] and in assay [2] was “inactive” each time.
For `C=CCOC(=O)c1ccccc1C(=O)OCC=C`, the Potency result in assay [1] and in assay [2] was “inactive” each time.
Take `Cc1oc(-c2ccccc2)nc1CCOc1cccc2c1ccn2CCC(=O)O`: the Potency entry in assay [1] and in assay [2] was “inactive” throughout.
As to `CCC=CC#N`, the Potency result in assay [1] and in assay [2] was “inactive” each time.
Consider `CC(=O)Nc1cc(S(=O)(=O)O)cc2cc(S(=O)(=O)O)c(N=Nc3ccccc3)c(O)c12`, for which the Potency entry in assay [1] and in assay [2] was “inactive” throughout.
Consider `Clc1ccccc1CN1CCc2sccc2C1`, for which the Potency entry in assay [1] and in assay [2] was “inactive” each time.
For the molecule `CN1[C@@H]2CC[C@H]1CC(OC(=O)C(O)c1ccccc1)C2` (stereo partly drawn), the Potency result in assay [1] and in assay [2] was “inactive” throughout.
In the case of `C=CCCCCCCCCCCCCCC`, in assay [1], the viability change, negative = cytotoxic is -1.45% [at 18.9 µM]. Moreover, the activity change, negative = cytotoxicity in assay [2] was -8.5% [at 18.9 µM].
Regarding `C[C@]12CC[C@@H]3c4ccc(O)cc4CC[C@H]3[C@@H]1C[C@@H](O)[C@@H]2O`, the Potency entry in assay [1] and in assay [2] was “inactive” throughout.
As to `CCCc1ccc(OC)cc1`, the Potency entry in assay [1] and in assay [2] was “inactive” in each case.
With `O=C[C@H](O)[C@H](O)[C@H](O)CO`, the Potency result in assay [1] and in assay [2] was “inactive” throughout.
`C[C@@H]1CN(c2c(F)c(F)c3c(=O)c(C(=O)O)cn(C4CC4)c3c2F)C[C@H](C)N1`: the viability change, negative = cytotoxic in assay [1] is -1.63% [at 18.9 µM]. Further, in assay [2], the activity change, negative = cytotoxicity was -12.9% [at 18.9 µM].
Turning to `c1ccccc1`, the Potency entry in assay [1] and in assay [2] was “inactive” each time.
`C#C[C@]1(O)CC[C@H]2[C@@H]3[C@H](C)CC4=C(CCC(=O)C4)[C@H]3CC[C@@]21C`: the Potency entry in assay [1] and in assay [2] was “inactive” each time.
Consider `CC(=O)Nc1ccc2c(c1)Cc1cc(NC(C)=O)ccc1-2`, for which the Potency result in assay [1] and in assay [2] was “inactive” in each case.
In the case of `CCCOCC(C)O` (stereo not drawn), the Potency entry in assay [1] and in assay [2] was “inactive” each time.
Turning to `O=C1OC(=O)c2cccc3cccc1c23`, the Potency result in assay [1] and in assay [2] was “inactive” each time.
Take `OC12N=C(c3ccccc3)SC1Cc1cc(Cl)ccc12` (stereo not drawn): the Potency result in assay [1] and in assay [2] was “inactive” each time.
`O=[N+]([O-])c1cccc(C(F)(F)F)c1`: the Potency entry in assay [1] and in assay [2] was “inactive” each time.
In the case of `CN(C)CCOCCO`, the Potency result in assay [1] and in assay [2] was “inactive” throughout.
Consider `CC(=O)Nc1ccc(C(=O)CCl)cc1`, for which the Potency entry in assay [1] and in assay [2] was “inactive” in each case.
For the molecule `OCCOCCN1CCN(C(c2ccccc2)c2ccc(Cl)cc2)CC1` (stereo not drawn), the Potency result in assay [1] and in assay [2] was “inactive” each time.
For the molecule `O=C1CC[C@H](C(=O)N2CCCCC2)N1`, the Potency result in assay [1] and in assay [2] was “inactive” throughout.
